Measurements: the supplement of paper PMC6555819

How the values were obtained:
Assay in all cases: PBM binding z-score (relative to random genomic background probes); higher = stronger binding; sequences stand for … in GC…GCGATTGACAGCGTAGAATGAAGG
[1] = system: FXR:RXRa (NR concentration 270 nM, RXRa partner concentration 90 nM)
Procedure, shortened: (§1)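 On custom Agilent 4×180K arrays, double-stranded probes with 34-nt variable regions carried direct-repeat seeds, single-nucleotide variants, half-site ablations or random human genomic background. Ligand-free nuclear receptor dimers were applied for 1 h, and binding was read with antibodies against each partner (one per run). Binding z-scores come from regression-normalized fluorescence, with the random background probes as reference.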

[2] = system: LXRa:RXRa (NR concentration 270 nM, RXRa partner concentration 90 nM)
Procedure, shortened: as §1

[3] = system: LXRa homodimer (NR concentration 270 nM)
Procedure, shortened: as §1

[4] = system: LXRb:RXRa (NR concentration 270 nM, RXRa partner concentration 90 nM)
Procedure, shortened: as §1

[5] = system: LXRb homodimer (NR concentration 270 nM)
Procedure, shortened: as §1

[6] = system: PPARa:RXRa (NR concentration 270 nM, RXRa partner concentration 90 nM)
Procedure, shortened: as §1

[7] = system: PPARg:RXRa (NR concentration 180 nM, RXRa partner concentration 90 nM)
Procedure, shortened: as §1

[8] = system: PPARg:RXRa 270nM:90nM, anti-RXR (NR concentration 270 nM, RXRa partner concentration 90 nM)
Procedure, shortened: as §1

[9] = system: PPARg:RXRa 30nM:10nM, anti-RXR (NR concentration 30 nM, RXRa partner concentration 10 nM)
Procedure, shortened: as §1

[10] = system: PPARg:RXRa 90nM:30nM, anti-RXR (NR concentration 90 nM, RXRa partner concentration 30 nM)
Procedure, shortened: as §1

TCGAGTAGTTTACCAATGGGGCATTCAGCTTTCT
PBM binding z-score [1]: -0.0204
PBM binding z-score [2]: -0.0341
PBM binding z-score [3]: -0.552
PBM binding z-score [4]: 0.423
PBM binding z-score [5]: -0.375
PBM binding z-score [6]: -0.115
PBM binding z-score [7]: -0.798
PBM binding z-score [8]: 0.325
PBM binding z-score [9]: 0.821
PBM binding z-score [10]: 0.499

ACTATTAGTTGACTTTGGGCAACCGATACGACGC
PBM binding z-score [1]: 0.0915
PBM binding z-score [2]: 0.0714
PBM binding z-score [3]: 0.0306
PBM binding z-score [4]: 0.155
PBM binding z-score [5]: 0.67
PBM binding z-score [6]: -0.00502
PBM binding z-score [7]: 0.965
PBM binding z-score [8]: 0.394
PBM binding z-score [9]: 0.326
PBM binding z-score [10]: 0.537

TCATATAGGTAAAAGGGGAAAGTCGGTGTGGTAA
PBM binding z-score [1]: 1.2
PBM binding z-score [2]: 0.984
PBM binding z-score [3]: 0.33
PBM binding z-score [4]: 1.32
PBM binding z-score [5]: 0.445
PBM binding z-score [6]: 3.75
PBM binding z-score [7]: 6.27
PBM binding z-score [8]: 6.98
PBM binding z-score [9]: 6.37
PBM binding z-score [10]: 7.9

CCGAGTAGGTTATGGGGCACTCAGGCAACGGTGA
PBM binding z-score [1]: 0.104
PBM binding z-score [2]: 0.294
PBM binding z-score [3]: -0.464
PBM binding z-score [4]: 0.136
PBM binding z-score [5]: -0.707
PBM binding z-score [6]: 2.08
PBM binding z-score [7]: 3.55
PBM binding z-score [8]: 4.33
PBM binding z-score [9]: 2.45
PBM binding z-score [10]: 4.11

TCTTGTATATCAATAGAGGTTAAGAAAGTGCGCT
PBM binding z-score [1]: 0.889
PBM binding z-score [2]: 3.66
PBM binding z-score [3]: 0.646
PBM binding z-score [4]: 1.74
PBM binding z-score [5]: 0.472
PBM binding z-score [6]: 1.77
PBM binding z-score [7]: 0.559
PBM binding z-score [8]: 1.69
PBM binding z-score [9]: 3.02
PBM binding z-score [10]: 2.45

ATCTCTAAGTAACCAAGTTCAGTGAATGCCGAAC
PBM binding z-score [1]: 0.436
PBM binding z-score [2]: 0.569
PBM binding z-score [3]: 0.843
PBM binding z-score [4]: 0.518
PBM binding z-score [5]: 0.349
PBM binding z-score [6]: 0.397
PBM binding z-score [7]: -0.15
PBM binding z-score [8]: 0.228
PBM binding z-score [9]: 0.371
PBM binding z-score [10]: 0.352

TAGCCTAGGCCATTCAGGGGCCAGTATAGAAAGC
PBM binding z-score [1]: -0.487
PBM binding z-score [2]: -0.796
PBM binding z-score [3]: -0.549
PBM binding z-score [4]: -0.624
PBM binding z-score [5]: -0.52
PBM binding z-score [6]: -0.185
PBM binding z-score [7]: 0.0353
PBM binding z-score [8]: -0.377
PBM binding z-score [9]: -0.468
PBM binding z-score [10]: -0.511

TCTATTAGTGGATTAGGGCAACCGAAACAGCGGA
PBM binding z-score [1]: 0.803
PBM binding z-score [2]: 0.521
PBM binding z-score [3]: 0.262
PBM binding z-score [4]: 0.532
PBM binding z-score [5]: 0.78
PBM binding z-score [6]: 0.571
PBM binding z-score [7]: 0.412
PBM binding z-score [8]: 1.68
PBM binding z-score [9]: 3.07
PBM binding z-score [10]: 2.64

ATCACTAGGTAAAAGTTCAGTGAATCCCGAGGAT
PBM binding z-score [1]: 0.841
PBM binding z-score [2]: 1.47
PBM binding z-score [3]: 1.23
PBM binding z-score [4]: 0.945
PBM binding z-score [5]: 0.59
PBM binding z-score [6]: 4.85
PBM binding z-score [7]: 8.25
PBM binding z-score [8]: 8.67
PBM binding z-score [9]: 7.65
PBM binding z-score [10]: 9.23

AGTCAAAGTTCATCTAGGTAACGTGAGATATGCT
PBM binding z-score [1]: 6.5
PBM binding z-score [2]: 5.85
PBM binding z-score [3]: 4.89
PBM binding z-score [4]: 3.81
PBM binding z-score [5]: 1.73
PBM binding z-score [6]: 4.76
PBM binding z-score [7]: 6.65
PBM binding z-score [8]: 6.18
PBM binding z-score [9]: 3.58
PBM binding z-score [10]: 5.42

ACTAGTTGGTCAGCTGAGGACACACACAATTCGG
PBM binding z-score [1]: 1.67
PBM binding z-score [2]: -0.161
PBM binding z-score [3]: -0.165
PBM binding z-score [4]: 0.0976
PBM binding z-score [5]: 0.0569
PBM binding z-score [6]: 0.0805
PBM binding z-score [7]: 0.997
PBM binding z-score [8]: -0.202
PBM binding z-score [9]: -0.228
PBM binding z-score [10]: -0.243

CCTACTGGGCCAAAAAGGGCATTGATGCCGATAA
PBM binding z-score [1]: -0.479
PBM binding z-score [2]: -0.109
PBM binding z-score [3]: -0.296
PBM binding z-score [4]: -0.0231
PBM binding z-score [5]: -1
PBM binding z-score [6]: 1.12
PBM binding z-score [7]: 0.538
PBM binding z-score [8]: 1.32
PBM binding z-score [9]: -0.152
PBM binding z-score [10]: 0.651

GTACCAAGGTGAATCGGTCGTTGATGAGTAGGCG
PBM binding z-score [1]: 0.346
PBM binding z-score [2]: 0.0414
PBM binding z-score [3]: -0.326
PBM binding z-score [4]: -0.181
PBM binding z-score [5]: -0.693
PBM binding z-score [6]: 1.05
PBM binding z-score [7]: 0.567
PBM binding z-score [8]: 0.624
PBM binding z-score [9]: -0.427
PBM binding z-score [10]: 0.0488

CTCGAAAGGTCGTACTCAGGTGAGTATACCAAAC
PBM binding z-score [1]: 5.55
PBM binding z-score [2]: 4
PBM binding z-score [3]: 0.513
PBM binding z-score [4]: 3.59
PBM binding z-score [5]: 0.9
PBM binding z-score [6]: 4.59
PBM binding z-score [7]: 2.86
PBM binding z-score [8]: 3.85
PBM binding z-score [9]: 1.33
PBM binding z-score [10]: 2.46

GCTGCTAGGACAGGTTGGTCAGCTAACGGGTACG
PBM binding z-score [1]: -0.662
PBM binding z-score [2]: -0.909
PBM binding z-score [3]: -0.343
PBM binding z-score [4]: -0.926
PBM binding z-score [5]: -0.654
PBM binding z-score [6]: -0.661
PBM binding z-score [7]: 0.0442
PBM binding z-score [8]: -0.697
PBM binding z-score [9]: -1.16
PBM binding z-score [10]: -0.722

TTGCCTAGGTCATGGGCCAGTATACCACGCGAAC
PBM binding z-score [1]: 4.71
PBM binding z-score [2]: 3.43
PBM binding z-score [3]: 0.623
PBM binding z-score [4]: 2.49
PBM binding z-score [5]: -0.439
PBM binding z-score [6]: 4.25
PBM binding z-score [7]: 3.7
PBM binding z-score [8]: 3.59
PBM binding z-score [9]: 0.614
PBM binding z-score [10]: 2.48

AGAACGGGGGCAATGAGTTGATAGCACGGGTGGC
PBM binding z-score [1]: 2.35
PBM binding z-score [2]: 2.45
PBM binding z-score [3]: 0.461
PBM binding z-score [4]: 4.18
PBM binding z-score [5]: 6.07
PBM binding z-score [6]: 3.66
PBM binding z-score [7]: 2.98
PBM binding z-score [8]: 4.15
PBM binding z-score [9]: 2.33
PBM binding z-score [10]: 3.26

ACTCTGAGGACAAAGGTCAGAGCTACGCCAGTGA
PBM binding z-score [1]: 4.52
PBM binding z-score [2]: 4.08
PBM binding z-score [3]: 1.44
PBM binding z-score [4]: 3.34
PBM binding z-score [5]: 0.531
PBM binding z-score [6]: 4.76
PBM binding z-score [7]: 7.44
PBM binding z-score [8]: 7
PBM binding z-score [9]: 5.4
PBM binding z-score [10]: 6.74

CTCGAAAGGTCGTGCTCAGGTGAGTGTACCAAAC
PBM binding z-score [1]: 5.56
PBM binding z-score [2]: 4.02
PBM binding z-score [3]: 0.294
PBM binding z-score [4]: 3.22
PBM binding z-score [5]: 0.22
PBM binding z-score [6]: 4.73
PBM binding z-score [7]: 2.35
PBM binding z-score [8]: 4.01
PBM binding z-score [9]: 1.05
PBM binding z-score [10]: 2.56

ATCTCTCGGTAAAAGTTCAGTGAATCCCGAGGAT
PBM binding z-score [1]: 0.576
PBM binding z-score [2]: 1.16
PBM binding z-score [3]: 1.29
PBM binding z-score [4]: 1.07
PBM binding z-score [5]: 1.12
PBM binding z-score [6]: 2.92
PBM binding z-score [7]: 3.81
PBM binding z-score [8]: 5.71
PBM binding z-score [9]: 3.76
PBM binding z-score [10]: 6.34
